# The list is not random: actives were taken first. Their share in the collection is about 3.3%.
# Tau fluor cs = counter-screen for tau fibril formation inhibitors; tau K18 P301L Alexa594 fluorescence, heparin fibrillization; Potency, µM (series often up to 57.7 µM), for the others: at the highest dose activity change, negative = decrease; actives 0.93% (n = 280,000); also: nearly all actives have a fitted effect of over 55% in size
#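 Human tau K18 P301L (15 uM unlabeled, 0.24 uM Alexa 594-labeled) in 100 mM sodium acetate pH 7 with 20 uM heparin, 6 hr at 37 C. ThT 30 uM added, 1 hr ambient; Alexa 594 FP and total fluorescence read at 555/632 nm.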
# NPSR antag = neuropeptide S receptor (human) antagonism, cAMP. Q6W5P4. CHO-NPSR cells, cAMP TR-FRET, antagonist mode. Potency, µM (highest dose often 38.3 µM), inactives show at the top dose activity change, negative = inhibition, most hits filed as inhibitors. actives 1% (n = 220,000). AID 1461; also: nearly all actives have a fitted effect of over 50% in size
# Target sequence (Q6W5P4 whole entry, looked up): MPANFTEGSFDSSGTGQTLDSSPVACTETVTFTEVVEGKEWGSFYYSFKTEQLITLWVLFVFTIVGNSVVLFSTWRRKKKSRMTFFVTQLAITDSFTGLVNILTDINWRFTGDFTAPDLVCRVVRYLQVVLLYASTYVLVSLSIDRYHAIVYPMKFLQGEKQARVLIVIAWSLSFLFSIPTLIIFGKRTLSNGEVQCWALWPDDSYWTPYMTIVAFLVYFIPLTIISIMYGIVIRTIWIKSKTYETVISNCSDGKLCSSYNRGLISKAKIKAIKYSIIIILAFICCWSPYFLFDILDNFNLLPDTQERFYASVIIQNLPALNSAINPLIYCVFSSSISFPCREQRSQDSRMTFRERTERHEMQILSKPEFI
# Tau FP inhib = inhibitors of human tau fibril formation | P10636 | K18 P301L tau heparin fibrillization, Alexa594 FP, 6 h | Potency, µM (titrated, usually from 57.7 µM), for the others: at the highest dose activity, negative = inhibition, actives largely listed as inhibitors | actives 0.39% (n = 280,000); also: nearly all actives have a fitted effect of over 55% in size
# Target sequence (P10636 561-689 P618L limits assumed): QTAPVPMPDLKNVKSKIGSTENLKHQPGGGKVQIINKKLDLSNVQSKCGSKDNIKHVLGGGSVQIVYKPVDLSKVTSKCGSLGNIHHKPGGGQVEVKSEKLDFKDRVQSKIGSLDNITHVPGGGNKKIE
#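 Human tau K18 […] P301L fragment, 15 uM unlabeled plus 0.24 uM Alexa 594-labeled tau (final), with compound and 20 uM heparin in 100 mM sodium acetate pH 7; 6 hr at 37 C, then Alexa 594 FP read.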
# Luc counter = Kinase-Glo luciferase inhibition (counter-screen); actives 0.28% (n = 200,000); Kinase-Glo luciferase, ATP luminescence, 8 min; Potency, µM (titrated, usually from 38.3 µM), for the others: at the top dose activity change, negative = inhibition, actives largely listed as inhibitors; Q27757; also: nearly all actives have a fitted effect of over 60% in size
#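 Compound is pinned into ATP-containing buffer (10 uM ATP, imidazole pH 7.2, 7 mM MgCl2). Kinase-Glo luciferase reagent is then added. Light output is recorded following an 8-min room-temperature incubation.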
# Tau ThT inhib = tau fibrillization inhibition (ThT binding); P10636; recombinant tau K18 P301L (four-repeat tau fragment), heparin-induced fibrillization, ThT fluorescence; Potency, µM (top dose mostly 57.4 µM), without a hit: at the top dose activity, negative = inhibition, usual class: inhibitors; actives 2.1% (n = 270,000); also: nearly all actives have a fitted effect of over 55% in size
#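 Heparin-induced (20 uM) aggregation of recombinant human K18 P301L tau, 15 uM unlabeled with 0.24 uM labeled, pH 7 acetate buffer, 6 hr at 37 C with compound. Fibrils quantified by 30 uM ThT fluorescence after 1 hr ambient incubation.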
# The depositor's hits bear a star; ? = inconclusive; / = no result shown; [ ] = dose if it differs, or a comment. Calls follow the shape of the dose curve; as a rule, active = well fitted curve in the direction sought with a large enough effect; inconclusive = small, poorly fitted or top-dose-only effect, or another doubt; inactive = no such curve, though single readings can be large; an effect the other way counts as inactive or inconclusive. % is scaled to controls: 0 for no effect and ±100 for the full control effect; potency is read from the fitted curve at half-maximal effect.
SMILES,Tau fluor cs,NPSR antag,Tau FP inhib,Luc counter,Tau ThT inhib
O=Nc1c(O)[nH]c2ccccc12.[Cu].[O-]/N=C1/C(=[OH+])Nc2ccccc21,/,/,/,0%[7.66 µM],/
O=[N+]([O-])c1c(Nc2ccccn2)cc(Cl)c2nonc12,?,10µM*,?,/,/
CN(C)c1ccc(NC(=O)c2sc(SCC(=O)Nc3nccs3)nc2N)cc1,14µM*[quencher],?,11%,-5%,4µM*
COc1cc2c(cc1OC)CC(=O)N(C)CC2,9%,16%,2%,8%,6%
O=C(Cc1cccs1)NC1CC(=O)N(c2ccc(F)cc2)C1 (stereo not drawn),2%,/,-4%,/,-2%
COc1ccc(/C=C/C(=O)OCCC(C)C)cc1,-14%,/,-2%,-1%[39.9 µM],-14%
CCOCCCNC(=O)/C(C#N)=C/c1cc(OC)c(O)c([N+](=O)[O-])c1,-11%,-31%,10%,1%,14µM*
Cc1cccc(OCC(=O)N(Cc2cccs2)c2ccc(Cl)cc2)c1C,-11%,/,0%,/,-8%
Cc1ccccc1-n1c(=O)/c(=C\c2ccco2)s/c1=C(/C#N)C(=O)Nc1ccccc1,-29%,?,?,-1%,16µM*
O=C(C[n+]1ccc(C(=O)NCCCO)cc1)c1cccc(Br)c1,-4%,-7%,-6%,/,-6%
O=c1c(CCc2ccccc2)nc2cnc(Oc3cccc(Cl)c3)nc2n1C[C@H]1CCCO1,/,/,/,0%,/
CCc1cccc(NC(=O)C2CCCN(c3ncnc4onc(-c5ccc(F)cc5)c34)C2)c1 (stereo not drawn),?,/,-10%,/,-6%
COc1ccc(-c2cnnc(N/N=C/c3ccc(C)o3)n2)cc1,-30%,-9%,9%,0%,2.8µM*
CCCOc1cccc(C2c3c(oc4ccc(F)cc4c3=O)C(=O)N2Cc2ccc3c(c2)OCO3)c1 (stereo not drawn),-3%,/,-5%,/,1%
CC1CCN(S(=O)(=O)c2ccc(C(=O)Nc3ccccc3-c3nc4ccccc4[nH]3)cc2)CC1,?,-12%[46.1 µM],28µM*,0%,18%
CCn1c(C)nc2cc(C(=O)N/N=C/c3ccc(O)c(O)c3O)ccc21,?,-6%,7.9µM*,-4%,3.2µM*
O=C(/C=C1\NC2(CCCC2)Cc2ccccc21)C(=O)N/N=C/c1ccc(O)c(O)c1,-13%,13µM*,1%,0%,-10%
O=C1/C(=C/c2cccnc2)CC/C1=C\c1cccnc1,0%,-21%,-3%,-5%,?
N#CCCn1nc(-c2ccccc2)cc1Nc1ccccc1NC(=O)C(F)(F)F,-23%,-9%,1%,2%,-4%
CCn1c2ccccc2c2cc(/C=N/NC(=O)c3ccc(O)cc3)ccc21,10µM*[quencher],-39%,?,-2%,?
COc1ccc2nc(N=Nc3ccc(O)c4ccccc34)sc2c1,?,-4%,-15%,-20%,2.5µM*
Brc1ccc(-c2csc(Nc3nc(-c4ccc(Br)cc4)cs3)n2)cc1,8.9µM*[quencher],?,2%,/,?
CCOc1ccc2[nH]c(=O)c(CN(Cc3nnnn3Cc3ccco3)C3CCCCC3)cc2c1,-28%,-15%[46.1 µM],?,-7%,22µM*
COC(=O)C1=C(C)N=C2SCCC(=O)N2C1c1cc(Br)ccc1OC (stereo not drawn),?,?,3%,/,5µM*
CC(C)(C)c1ccc(/C=C/C(=O)c2ccc(NC3=NCCCS3)cc2)cc1,7%,7.9µM*,0%,4%,9%
SMILES,Tau fluor cs,NPSR antag,Tau FP inhib,Luc counter,Tau ThT inhib
CO/N=C/c1ccc(Oc2ccc([N+](=O)[O-])cc2[N+](=O)[O-])c(OC)c1,1%,1%,5%,-4%,15%
CC1=CC(=NOC(=O)/C=C/c2ccccc2)C=C(C)C1=O,-28%,-9%[46.1 µM],?,-3%,22µM*
COc1ccccc1N1CCN(c2csc3ccc(Cl)cc3c2=O)CC1,-8%,/,6%,/,?
O=C(N/N=C/c1ccc(N2CCOCC2)s1)c1ccccc1Br,-12%,-29%,3%,-2%,?
CCOc1ccc(NC(=O)Cn2cc(C(=O)c3ccc(C)c(C)c3)c(=O)c3cc(F)ccc32)cc1,-23%,/,-4%,/,1%
COc1ccc(-c2ccc(/C=N/NC(=O)c3cccnc3)o2)c([N+](=O)[O-])c1,-25%,-29%,?,-1%,2.8µM*
CNc1cccc2c1C(=O)c1ccccc1C2=O,?,-15%[46.1 µM],-3%,-9%,8.9µM*
CN(C)S(=O)(=O)c1cccc(NC(=S)N/N=C/c2ccc(O)c(O)c2O)c1,13µM*[quencher],-45%,7.1µM*,/,3.2µM*
COc1ccc(NC(=O)C(CC(C)C)NC(=O)C2CCCCC2)cc1 (stereo not drawn),-14%,/,-2%,/,-5%
COc1ccc(C(=O)Nc2ccc3c(c2)Cc2ccccc2-3)cc1,-4%,-20%[46.1 µM],2%,-1%,?
CCOc1ccc(NC(=O)CSC2=Nc3ccccc3C3=NC(CCC(=O)NCc4cccs4)C(=O)N23)cc1 (stereo not drawn),-13%,/,15%,/,-11%
CC(=O)N1CCc2nc3sc(C(=O)c4ccc(F)cc4)c(N)c3c(C(F)(F)F)c2C1,-14%,/,8%,/,4.5µM*
CCOC(=O)CC(=O)CSc1nc2ccsc2c(=O)n1Cc1ccccc1,-14%,/,-1%,/,-6%
Nc1ccc(S(=O)(=O)NC2=NCCCCC2)cc1,-6%,-12%,1%,/,-7%
NC(C(=O)O)c1cc(O)cc(O)c1 (stereo not drawn),-4%,/,8%,/,5%
CC(=O)Nc1ccc(Nc2ncc([N+](=O)[O-])c(Nc3ccc(NC(C)=O)cc3)n2)cc1,-30%,-9%[46.1 µM],-7%,-8%,8.9µM*
CC(C)Nc1nc2c(S(=O)(=O)c3cccc(Cl)c3)nnn2c2ccsc12,-1%,/,?,/,11%
O=C(CSc1nc2ccc(Cl)cc2[nH]1)c1cccs1,?,-15%,1%,/,-16%
Cc1cccc(N=C2NC(=O)/C(=C3/C(=O)N(C)c4ccccc43)S2)c1C,?,-22%[46.1 µM],2%,/,10µM*
CC1CCN(c2ccc(/C=N\Nc3nncn3N)cc2[N+](=O)[O-])CC1,-29%,-5%,-3%,-2%,10µM*
COc1cc(/C=N/NC(=O)c2sc(N)c(C#N)c2C)cc(Br)c1O,?,-10%[46.1 µM],14%,1%,4.5µM*
O=C(COCc1cc(-c2ccc(F)cc2)on1)Nc1cc(Cl)cc(Cl)c1,-27%,/,?,/,-11%
Cc1ccc(S(=O)(=O)Nc2ccc(O)c(Sc3ncn[nH]3)c2)cc1,-2%,0%,2%,-3%,-5%
Cc1ccc(Cl)cc1NC(=O)c1ccccc1OCC(=O)Nc1ccc(Cl)cc1,-27%,-41%,?,2%,5%
